Records with an inconclusive call do not appear. The source made the active and inactive calls. The calls were made as follows: active = hit-call score of the fitted dose curve at least 0.9, where 1 is the maximum; inconclusive = response in the unintended direction; inactive = score below 0.9.
biological target: human Thyroid Receptor alpha (THRa1), THRA (gene 7067) (UniProt P10827); test: ATG_THRa1_TRANS: Attagene TRANS-FACTORIAL HepG2 Assay for human Thyroid Receptor alpha (THRa1) (AID 2283014)
Procedure: ATG_TRANS is a cell-based, multiplexed-readout assay that uses HepG2, a human liver cell line, with measurements taken at 24 hours after chemical dosing in a 24-well plate.ATG_THRa1_TRANS is one of 30 assay component(s) measured or calculated from the ATG_TRANS assay. It is designed to make measurements of mRNA induction, a form of inducible reporter, as detected with fluorescence intensity signals by Reverse transcription polymerase chain reaction (RT-PCR) and Capillary electrophoresis technology.Data from the assay component ATG_THRa1_TRANS was analyzed into 1 assay endpoint. This assay endpoint, ATG_THRa1_TRANS, was analyzed in the positive analysis fitting direction relative to DMSO as the negative control and baseline of activity. Using a type of inducible reporter, measures of mRNA for gain-of-signal activity can be used to understand the reporter gene at the transcription factor-level as they relate to the gene THRA. Furthermore, this assay endpoint can be referred to as a primary readout, because this assay has produced multiple assay endpoints where this one serves a reporter gene function. To generalize the intended target to other relatable targets, this assay endpoint is annotated to the nuclear receptor intended target family, where the subfamily is non-steroidal.
Human liver HepG2 cells are transiently transfected with multiple reporter transcription units (MRTUs) in 6-well plates using FuGene 6 reagent (Roche; 3 ml FuGene/1 mg DNA). The MRTU constructs are regulated by a cis-regulating element (promoter). […] A major difference between the CIS and TRANS system is that in CIS activities of endogenous TFs are measured, whereas the TRANS assay evaluates changes in activities of exogenous, chimeric NR-Gal4 proteins. […] At the end of 24 hour incubation, total RNA was isolated using TriZol reagent (Invitrogen). The isolated RNA is then reverse-transcribed using oligo(dT) primer and Mo-MLV reverse transcriptase (Invitrogen) with DNAse I (Ambion) treatment for 30 min. The one-tenth of the produced cDNA was amplified by PCR using Taq DNA polymerase (Invitrogen) and two reporter sequence-specific primers. The PCR products were fluorescently labeled by primer extension with 6-arboxyfluorescein (6-FAM) 5'-labeled reporter sequence-specific primer (2 min at 95 C, 20 s at 68 C and 10 min at 72 C) and these products were digested with 5U of HpaI (New England Biolabs) for 2h at 37 C. The fragments were purified using Qiaquick PCR columns (Qiagen), analyzed on an ABI 3130xL genetic analyzer (Applied Biosystems) with peak positions identified by using a set of X-rhodamine (ROX)-labeled MapMarker1000 molecular weight standards (BioVentures). The raw capillary electrophoresis data was processed using Attagraph software (Attagene).

Chain of human Thyroid Receptor alpha (THRa1), THRA (gene 7067) (P10827 whole entry, looked up): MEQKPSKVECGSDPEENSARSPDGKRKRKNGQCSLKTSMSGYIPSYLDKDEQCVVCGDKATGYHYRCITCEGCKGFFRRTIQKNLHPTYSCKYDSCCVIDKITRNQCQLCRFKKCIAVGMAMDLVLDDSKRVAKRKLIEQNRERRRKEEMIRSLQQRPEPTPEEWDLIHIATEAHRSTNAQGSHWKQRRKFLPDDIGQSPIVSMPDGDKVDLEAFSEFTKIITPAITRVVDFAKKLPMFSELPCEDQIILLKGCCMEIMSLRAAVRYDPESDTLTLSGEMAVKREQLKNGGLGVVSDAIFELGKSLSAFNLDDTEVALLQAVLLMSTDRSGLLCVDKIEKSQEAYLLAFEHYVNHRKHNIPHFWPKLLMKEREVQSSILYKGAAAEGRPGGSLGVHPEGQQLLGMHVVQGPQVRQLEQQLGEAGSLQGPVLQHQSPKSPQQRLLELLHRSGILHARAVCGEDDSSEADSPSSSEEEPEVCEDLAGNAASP

SMILES | outcome | AC50
C=CC(C)(CCC=C(C)C)OC=O (stereo not given) | inactive | 
NC(=O)NC1NC(=O)NC1=O (stereo not given) | inactive | 
COc1cc(C=O)ccc1OC(=O)C(C)C | inactive | 
O=C(O)CCCCCCCCCCC(=O)O | inactive | 
COc1c(Cl)c(Cl)c(Cl)c(Cl)c1Cl | inactive | 
CCC(O)CO (stereo not given) | inactive | 
C/C=C(\C)C(=O)OCc1ccccc1 | inactive | 
O=C1CCCCCCCCCCOCCCCO1 | inactive | 
CCCCCCCCCCCCSC | inactive | 
O=C(COc1ccc(Cl)cc1)N1CCN(Cc2ccc3c(c2)OCO3)CC1 | inactive | 
CC1COc2ccccc2N1C(=O)C(Cl)Cl (stereo not given) | inactive | 
CC(C)=CCC/C(C)=C/COC=O | inactive | 
Cc1ccc(C=O)cc1 | inactive | 
FC1(F)C(F)(F)C(F)(F)C2(F)C(F)(C1(F)F)C(F)(F)C(F)(F)C1(F)C(F)(F)C(F)(F)C(F)(F)C(F)(F)C12F (stereo not given) | inactive | 
Cc1c(Cl)c(=O)oc2cc(O)ccc12 | inactive | 
C[C@H]1C[C@@H]2[C@H]([C@@H](O)C[C@@]3(C)[C@H]2CC[C@]3(O)C(=O)CO)[C@@]2(C)C=CC(=O)C=C12 | inactive | 
c1ccc(CCCc2ccccn2)cc1 | inactive | 
Nc1cc(Cl)c(O)c(Cl)c1 | inactive | 
CCCCCC(CO)CCC (stereo not given) | inactive | 
COc1cc(C(C)(C)C)c(O)c(C(C)(C)C)c1 | inactive | 

SMILES | outcome | AC50
COc1nc(C)nc(N)n1 | inactive | 
CC(=O)O[C@H](CC(=O)[O-])C[N+](C)(C)C | inactive | 
CC1(C)C(=O)N(Br)C(=O)N1Cl | inactive | 
CC(C)Oc1ccccc1O | inactive | 
CCCCCCCCCCCCCC(=O)O | inactive | 
C=C[C@@H](C)CCC=C(C)C | inactive | 
CCCCNC(=O)NS(=O)(=O)c1ccc(C)cc1 | inactive | 
C[C@]12CC[C@H]3[C@@H](CCC4=CC(=O)CC[C@@]43C)[C@@H]1CC[C@@H]2C(=O)CO | inactive | 
CCCCCC(=O)OCCc1ccccc1 | inactive | 
O=c1cc(-c2ccccc2)oc2cc(O)cc(O)c12 | inactive | 
c1ccc2sc(SN(C3CCCCC3)C3CCCCC3)nc2c1 | inactive | 
CCCCOCCOCCOCCOCCO | inactive | 
CCc1c(C)cc(N)c(CC)c1N | inactive | 
Cc1ccc(C=O)s1 | inactive | 
Cc1ccccc1C=O | inactive | 
NC(=O)Nc1ccc(Cl)cc1 | inactive | 
CC(=O)OCCC(C)CC(C)(C)C (stereo not given) | inactive | 
COC(C(=O)O)c1ccccc1 (stereo not given) |  | 62.9 µM (active)
C=CC(=O)OCC(O)COc1ccccc1 (stereo not given) | inactive | 
O=c1[nH]c(=O)n([C@H]2CCCO2)cc1F | inactive | 

Source: PubChem BioAssay (EPA / NIEHS)
